FLuc counter: firefly luciferase modulation, counter-screen for miR-21 project | P08659 | Potency, µM (doses to about 57.5 µM), without a hit: at the highest dose activity change, negative = inhibition, actives largely listed as inhibitors | AID 588342 | purified FLuc, Km substrates, luminescence inhibition | hit rate 6.9% among 360,000;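 also: plate controls were vehicle for no effect and reference inhibitor for full effect; nearly all actives have a fitted effect of over 55% in size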
Target sequence (P08659 whole entry, looked up): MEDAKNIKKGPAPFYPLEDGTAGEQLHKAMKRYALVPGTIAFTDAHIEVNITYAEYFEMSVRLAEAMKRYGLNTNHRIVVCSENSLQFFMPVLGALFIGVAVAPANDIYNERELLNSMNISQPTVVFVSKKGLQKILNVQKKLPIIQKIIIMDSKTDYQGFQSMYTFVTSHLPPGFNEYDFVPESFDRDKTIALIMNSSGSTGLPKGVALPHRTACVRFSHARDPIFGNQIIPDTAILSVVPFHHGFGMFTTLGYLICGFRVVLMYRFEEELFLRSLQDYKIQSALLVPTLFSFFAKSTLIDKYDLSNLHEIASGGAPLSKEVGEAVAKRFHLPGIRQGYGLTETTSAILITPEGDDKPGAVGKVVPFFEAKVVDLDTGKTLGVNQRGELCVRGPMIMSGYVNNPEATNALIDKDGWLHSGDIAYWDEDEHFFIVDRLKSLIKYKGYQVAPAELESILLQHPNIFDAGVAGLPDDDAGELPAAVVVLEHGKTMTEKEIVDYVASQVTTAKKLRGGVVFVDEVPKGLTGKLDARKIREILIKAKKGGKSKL
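Biochemical qHTS of compounds, final roughly 60 µM downward over six points, against 10 nM purified firefly luciferase using Km concentrations of substrates (10 uM D-luciferin, 10 uM ATP) in Tris acetate pH 7.5 buffer; luminescence output.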
KinaseGlo FLuc: counter-screen: inhibitors of Kinase-Glo firefly luciferase | Q27757 | Kinase-Glo luciferase, ATP luminescence, 8 min | Potency, µM (highest dose often 38.3 µM), without a hit: at the highest dose activity change, negative = inhibition, hits mostly inhibitors | hit rate 0.28% among 200,000 | AID 1379; also: % is scaled to controls: 0 for no effect and ±100 for the full control effect; nearly all actives have a fitted effect of over 60% in size
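Recombinant Kinase-Glo luciferase, 10 uM ATP (linear range), luciferin; imidazole pH 7.2 / KCl / MgCl2 / Tween / BSA buffer; 8 min RT; luminescence.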
NPC1 promoter act: activates the NPC1 promoter | Huh7 NPC1 promoter luciferase reporter, 24 h | Potency, µM (highest dose often 9.22 µM), for the others: top-dose activation, most hits filed as activators | hit rate 2.4% among 320,000; also: % of control where 0% means no effect; nearly all actives have a fitted effect of over 60% in size
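Huh7 reporter cells (NPC1 promoter driving luciferase) are dosed with compound for 24 h at 37 °C, 5% CO2; luciferase detection reagent is then added and luminescence measured after 10 min at ambient temperature.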
Rab9 promoter act: Rab9 promoter activation; Potency, µM (series often up to 9.22 µM), without a hit: top-dose activation, negative = inhibition, usual class: activators; AID 485297; hit rate 2.8% among 320,000; Huh7 Rab9 promoter-luciferase reporter, luminescence, 24 h; also: % of control where 0% means no effect; nearly all actives have a fitted effect of over 60% in size
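Huh7 cells stably carrying Rab9 promoter–luciferase reporter, plated 1500 cells/well, compound added after 2 h and incubated 24 h at 37 °C; luciferase luminescence then read after 10 min with detection reagent.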
ELG1 genotoxic: induces genotoxicity in HEK293T cells with luciferase-tagged ELG1; HEK293T ELG1-luciferase reporter, luminescence, 16 h; Potency, µM (top dose mostly 46 µM), for inactives: top-dose activity change, positive = activation, hits mostly activators; hit rate 1.3% among 330,000; also: % of control where 0% means no effect; nearly all actives have a fitted effect of over 60% in size
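Genotoxic stress is detected as increased luminescence from luciferase-tagged ELG1 in HEK293T cells, measured with ONE-Glo after a 16 hr treatment at 37 °C.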
SMN2 splice up: increases expression of the SMN2 splice variant | hit rate 2.8% among 210,000 | Potency, µM (titrated, usually from 46.1 µM), inactives show top-dose activity change, positive = activation, hits mostly activators | HEK293 SMN2-luciferase splicing reporter, luminescence, 30-36 h; also: % of control where 0% means no effect; nearly all actives have a fitted effect of over 55% in size
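HEK293 cells carry an SMN2 minigene-luciferase reporter in which exon 7 inclusion puts luciferase in frame. Cells were seeded at 2000 cells/well, attached for 10-12 hours, then exposed to compounds for 30-36 hours at 37C before ONE-Glo luminescence.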
* hit, by the source's call; ? = inconclusive; · = no result given; [ ] = dose if it differs, or a comment. Compounds with a hit are over-represented: about 7.5% of the library has one in this group of screens. Calls follow the shape of the dose curve; as a rule, active = well fitted curve in the direction sought with a large enough effect; inconclusive = small, poorly fitted or top-dose-only effect, or another doubt; inactive = no such curve, though single readings can be large; an effect the other way counts as inactive or inconclusive. Potency is read from the fitted curve at half-maximal effect.

SMILES	FLuc counter	KinaseGlo FLuc	NPC1 promoter act	Rab9 promoter act	ELG1 genotoxic	SMN2 splice up
O=C1c2cc(Br)ccc2O[C@@H](c2ccc3c(c2)OCO3)[C@@H]1O	·	1%	·	·	·	18%
Cc1c(CN(C)C(=O)c2nn(C)cc2[N+](=O)[O-])cnn1C	6%	-5%	2%	-6%	-4%	-10%
CCc1ccc(Nc2nnc(SCC(=O)N(C)C3CCS(=O)(=O)C3)s2)cc1 (stereo not given)	0.43µM*	·	3.5µM*	?	?	·
COc1cccc(C(=O)Nc2ccc(C3CC3(Cl)Cl)cc2)c1 (stereo not given)	2.7µM*	-18%	2.2µM*	1.1µM*	?	13µM*
Cc1ccc(-n2c(C)cc(/C=N/NC(=O)c3ccncc3)c2C)c(C)c1	12µM*	-2%	-5%	8%	-4%	-10%
COC(=O)N1N=C(c2ccc(Br)cc2)CC1(O)C(F)(F)F (stereo not given)	11µM*	-1%	3.5µM*	?	?	16µM*
O=C(c1ccccc1)[C@H]1[C@H](c2ccccc2)[C@@]2(N=C(c3ccccc3)OC2=O)C2c3ccccc3C=NN21 (stereo not given in full)	?	-1%	4µM*	4.5µM*	6%	?
COc1ccc(-c2coc3cc(O)cc(O)c3c2=O)cc1OC	?	·	22%	24%	?	·
CCOc1ccc(C2=Nc3ccccc3C(c3ccc(N4CCOCC4)cc3)=NN2)cc1	?	-6%	?	2.8µM*	10%	?
Cc1ccc(CCNC(=O)c2ccc(NC3=NC4CS(=O)(=O)CC4S3)cc2)cc1 (stereo not given)	0%	·	0%	0%	2%	·
COc1cc(C2CC(=O)Oc3cc(C)c(Cl)cc32)cc(OC)c1OC (stereo not given)	·	6%[39.9 µM]	·	·	·	·
O=C(O/N=C/c1ccc(Cl)cc1)C1CCCCC1	2.7µM*	·	1%	1%	-2%	·
O=C(c1ccc2c(c1)OCO2)N1CCCC1	-8%	-2%	2%	6%	-1%	-2%
COCc1nc(-c2ccc(-c3ccc(OC)cc3)nc2OC)no1	?	2%	13%	24%	12%	19%
CCC(=O)Nc1ccc(C(=O)N/N=C/c2c(C)[nH]c3ccccc23)cc1	21µM*	0%	0%	0%	11%	6%
NCCC[C@@H](CC(=O)N[C@@H]1CCNC[C@H]1C(=O)N[C@H](CC(=O)N[C@@H](CCC(=O)O)CC(=O)O)Cc1ccccc1)NC(=O)C[C@H](Cc1ccccc1)NC(=O)[C@@H]1CCCC[C@H]1N	·	0%	·	·	·	-3%
O=C(O)/C=C\C(=O)Nc1ccc(N2CCN(c3ccc(Cl)cc3)CC2)cc1	15µM*	-3%	-7%	-14%	-1%	·
COc1cccc(/C=C2\SC(=O)N(CCC(=O)NC3CCS(=O)(=O)C3)C2=O)c1 (stereo not given)	?	·	12%	11%	13%	·
Cc1nc(-c2ccc([N+](=O)[O-])cc2)sc1C(=O)O	27µM*	-9%	24%	?	?	·
Cc1ccc(NC(=O)C2=C(O)CCn3c2nc2ccccc23)cc1	12µM*	-4%	17%	8%	1%	-16%
O=C(Nc1c[nH]c(=O)[nH]c1=O)c1ccc2c(c1)C(=O)N(c1cccc([N+](=O)[O-])c1)C2=O	-1%	·	0%	0%	1%	·
O=C(COC(=O)[C@H](Cc1c[nH]c2ccccc12)NC(=O)c1ccc(Cl)cc1)Nc1ccc2c(c1)OCO2	17µM*	6%	-2%	2%	10%	-5%
Cc1csc2ncc(C(=O)Nc3ccc4c(c3)OCCO4)c(=O)n12	?	-5%	?	2.2µM*	2.3µM*	4.5µM*
Cc1ccc(S(=O)(=O)c2nc(S(C)(=O)=O)sc2NCc2ccccc2)cc1	-5%	·	·	·	·	6%
Cc1cc(-c2csc(NC(=O)c3cc4ccccc4o3)n2)c(C)n1C	9.5µM*	-2%	13%	23%	6%	2%
SMILES	FLuc counter	KinaseGlo FLuc	NPC1 promoter act	Rab9 promoter act	ELG1 genotoxic	SMN2 splice up
CCOc1ccc(/C=N/Nc2ccccn2)cc1	1.2µM*	10µM*	1.3µM*	0.5µM*	2.3µM*	1.6µM*
Cc1cccc(C)c1OCC(=O)NCC1(N(C)C)CCCCC1	-4%	·	·	·	·	·
Cc1ccc(NC(=O)CN2C(=O)S/C(=C/c3ccc(-c4cccc(C(=O)O)c4)o3)C2=O)cc1	21µM*	2%	13%	13%	-10%	?
O=C(COc1ccccc1C(=O)c1cnn(-c2ccccc2)c1)Nc1ccc2ccccc2c1	1.5µM*	-3%	?	?	14%	13µM*
C=C(Br)CN(C)CC(=C)Br	·	-2%[7.66 µM]	·	·	·	5%[9.22 µM]
CC(=O)N1CCC2(CC1)OC(=O)C(C)=C2C(=O)NCc1ccc(Cl)cc1	0%	·	·	·	·	·
CC1=C(c2ccccc2)[N+](=O)C2(CCCC2)N1[O-]	3%	12%	-1%	-5%	2%	-2%
CCC(=O)Nc1ccc(C(=O)Nc2ccc(Br)cc2F)cc1	7%	1%	20%	26%	5%	·
COc1ccccc1N1C(=O)S/C(=C\c2ccc(C)s2)C1=O	-21%	·	?	3.5µM*	?	·
C[C@@H](N)CCCP(=O)(O)O	·	·	·	·	·	-3%
COc1ccc(-n2c(SCC(=O)NCc3ccc(F)cc3)nc3c([nH]c4ccccc43)c2=O)cc1	-3%	·	·	·	·	·
COc1ccc(NCc2ccc3c(c2)OCO3)cc1Cl	?	2%	17%	21%	7%	12%
COc1cccc(/C=N/Nc2nc3ccccc3n3cnnc23)c1	-6%	-2%	-1%	-7%	-1%	-6%
CCC(C(=O)O)n1nnc(-c2ccc(-c3ccc(OC)cc3)cc2)n1 (stereo not given)	9.5µM*	-1%	26%	22%	?	?
c1ccc(CN=C2NN=C(c3cc4ccccc4o3)CS2)cc1	17µM*	5%	18%	18%	1%	18%
CN[C@@H]1[C@H](O[C@H]2[C@@H](O[C@@H]3[C@@H](O)[C@@H](O)[C@@H](N=C(N)N)[C@@H](O)[C@@H]3N=C(N)N)O[C@@H](C)[C@]2(O)CO)O[C@H](CO)[C@@H](O)[C@@H]1O	·	-1%[17.1 µM]	·	·	·	-23%[20.6 µM]
COc1ccc(NC(=O)c2cc3c(s2)-c2c(C)cccc2OC3)cc1Cl	-2%	·	·	·	·	0%
CCOC(=O)c1cnc2ccccc2c1Nc1cc(C(=O)O)ccc1C	?	-4%	0%	-5%	-9%	0%
O=C1NC(=O)/C(=C\c2ccccc2OCc2ccccc2)S1	27µM*	5%	-4%	1%	-1%	-14%
CCN(CC)CCCC(C)n1c(-c2ccccc2)nc2c(N3CCOCC3)nc(C)nc21 (stereo not given)	·	-1%	·	·	·	-3%
CCOc1ccc(CCNC(=O)c2ccc(-n3c(C)cc4c3CCC(C)C4)cc2)cc1OCC (stereo not given)	6%	·	·	·	·	·
Cc1ccc2nc(-c3cccc(NC(=O)c4ccco4)c3)[nH]c2c1	1.3µM*	?	?	?	0%	13µM*
COc1cccc2sc(Nc3nnc(-c4ccccc4Cl)o3)nc12	12µM*	-1%	-15%	-15%	11%	-23%
C/C=C/C(=O)N1CC2(CC(c3cccc(NC(=O)COc4ccc(Cl)cc4)c3)=NO2)C[C@@H]1C(N)=O (stereo not given in full)	19µM*	·	?	-6%	-4%	·
Cc1cc(C)c(NC(=O)CSc2nc(=O)n(Cc3cccnc3)c3c2CCC3)c(C)c1	-8%	·	·	·	·	·
Cc1cc(C(=O)CSc2nc3ccccc3c(=O)[nH]2)c(C)n1CC1CCCO1 (stereo not given)	13µM*	-2%	16%	?	14%	-53%
CCC(CC)C1=NN2C(=N)/C(=C\c3cc(C)n(-c4cccc(C)c4)c3C)C(=O)N=C2S1	-3%	0%	2%	1%	0%	-22%

Screens: PubChem BioAssay, National Center for Advancing Translational Sciences (NCATS)
